Tests used:
Experiment in all cases: PBM binding z-score (relative to random genomic background probes); higher = stronger binding; sequences stand for … in GC…GCGATTGACAGCGTAGAATGAAGG
[1] = tested on: PPARg:RXRa DBDmut IVT, anti-RXR (DBD mutation: RXRa K156A/R161A, NR concentration 270 nM, RXRa partner concentration 90 nM)
Outline: (§1)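 Binding z-scores were set against random background probes. The data came from custom Agilent 4×180K protein-binding microarrays carrying double-stranded probes with 34-nt variable regions, incubated 1 h with ligand-free nuclear receptor dimers. Partner-specific antibodies detected binding, and scanned fluorescence was regression-normalized.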

[2] = tested on: PPARg:RXRa IVT, anti-PPARg (NR concentration 270 nM, RXRa partner concentration 90 nM)
Outline: as §1

[3] = tested on: PPARg DBDmut:RXRa IVT, anti-PPARg (DBD mutation: PPARg1 K132A/R137A, NR concentration 270 nM, RXRa partner concentration 90 nM)
Outline: as §1

[4] = tested on: PPARg DBDmut IVT, anti-PPARg (DBD mutation: PPARg1 K132A/R137A, NR concentration 270 nM)
Outline: as §1

[5] = tested on: PPARg homodimer (NR concentration 180 nM)
Outline: as §1

[6] = tested on: PXR:RXRa (NR concentration 270 nM, RXRa partner concentration 90 nM)
Outline: as §1

[7] = tested on: PXR homodimer (NR concentration 270 nM)
Outline: as §1

[8] = tested on: RARa:RXR (NR concentration 270 nM, RXRa partner concentration 90 nM)
Outline: as §1

[9] = tested on: RARa homodimer (NR concentration 270 nM)
Outline: as §1

[10] = tested on: RARb:RXRa (NR concentration 270 nM, RXRa partner concentration 90 nM)
Outline: as §1

[11] = tested on: RARb homodimer (NR concentration 270 nM)
Outline: as §1

[12] = tested on: RARg:RXRa (NR concentration 270 nM, RXRa partner concentration 90 nM)
Outline: as §1

[13] = tested on: RARg homodimer (NR concentration 270 nM)
Outline: as §1

[14] = tested on: RXRa DBDmut IVT, anti-RXR (DBD mutation: RXRa K156A/R161A, NR concentration 90 nM)
Outline: as §1

[15] = tested on: RXRa homodimer (NR concentration 180 nM)
Outline: as §1

[16] = tested on: THRa:RXRa (NR concentration 90 nM, RXRa partner concentration 90 nM)
Outline: as §1

[17] = tested on: THRa homodimer (NR concentration 90 nM)
Outline: as §1

[18] = tested on: VDR homodimer (NR concentration 270 nM)
Outline: as §1

Sequence	PBM binding z-score [1]	PBM binding z-score [2]	PBM binding z-score [3]	PBM binding z-score [4]	PBM binding z-score [5]	PBM binding z-score [6]	PBM binding z-score [7]	PBM binding z-score [8]	PBM binding z-score [9]	PBM binding z-score [10]	PBM binding z-score [11]	PBM binding z-score [12]	PBM binding z-score [13]	PBM binding z-score [14]	PBM binding z-score [15]	PBM binding z-score [16]	PBM binding z-score [17]	PBM binding z-score [18]
AGTCAAAGTTCGGGACGAGGTAACGTAAAGCACG	-0.421	0.748	0.226	-0.0246	0.441	0.716	0.0422	0.869	-0.0634	1.86	0.989	2.06	1.49	0.847	1.07	2.89	1.13	0.532
CCTGCCAGGTCATGGTCAGCTAATCTACAGTATG	2.15	2.35	-0.561	-0.338	1.2	2.16	0.231	2.61	-0.0161	3.78	3.28	4.12	4.46	1.81	3.17	3.64	2.48	0.972
GCTTACGGGTCAAAGGTTATAGAATGAATAGAAT	4.71	5.44	1.37	1.09	1.73	6.07	0.466	8.42	0.715	4.59	3.44	6.87	5.16	2.45	9.56	3.89	0.468	1.96
ACAGACAGGTAAGTGAAGGTAACTCAGCTGGACG	-0.107	0.305	0.744	-0.0686	-0.111	-0.306	0.283	-0.575	0.213	0.109	-0.171	-0.116	0.263	-0.281	-0.0799	0.972	-0.0252	-0.27
TTCCCAAGGTGAAGGTCGTTGATCCCTCTGTAGA	0.771	2.06	-0.218	-0.23	1.17	1.5	0.155	1.78	-0.438	2.2	1.87	1.35	1.04	-0.0232	1.74	2.52	1.11	0.952
CCAGACAGGTGAGACGGTAACTCAGCCTCGATTA	1.25	0.131	0.0493	-0.407	1	-0.403	0.193	-0.309	0.615	0.413	0.4	-0.0368	0.0246	0.0275	-0.179	-0.0755	0.114	0.029
ATCGAAAGGTCGAAGCTGAGTATACCCACCCGAA	0.112	1.14	0.883	-0.0386	1.49	2.27	0.151	3.14	0.371	3.63	2.18	3.83	3.5	1.42	4.13	1.73	0.00439	0.746
CAAGACAGGTGAAAGGTAACTCAGTCTGGTACGC	1.61	2.88	0.223	0.183	0.995	1.09	0.0379	1.92	0.108	1.57	0.906	1.58	0.784	-0.244	2.35	1.2	0.0377	-0.217
TCTCGGAGGACACGAAGTTCAGAGCTTTCCAGAG	1.43	-0.00253	-0.707	-1.05	-0.195	1.39	2.87	0.555	-0.518	2.36	2.07	1.17	2.04	1.08	0.47	1.72	0.372	2.38
ATCTCAAGGTAACCAAGTTCAGTGAATGCCGAAC	0.508	1.32	0.386	0.953	0.654	2.82	3	1.14	0.198	1.62	1.51	1.21	1.06	1.01	0.816	2.24	1.06	3.2
TTATATAGGTAAAGGTGAAAGTCGAACGATATGA	5.88	6.52	3.04	2.82	2.08	0.997	0.227	1.74	0.54	1.88	1.64	1.68	1.27	-0.41	2.15	1.44	-0.395	-0.389
TTACAAAGGTGAAGGTCGTTGATCCCTCTGTAGA	2.62	3.97	0.246	0.134	1.47	2.32	0.241	2.74	0.198	3.56	2.91	3.09	2.66	0.165	3.13	2.1	0.228	1.08
CCTTACGGGTCACTGACAGTTTATAGCATTTGGA	3.68	3.57	0.77	0.36	2.21	4.38	0.495	4.35	1	3.9	3.2	5.31	4.77	2.11	5.48	2.74	0.505	1.42
TTACCAAGGTGAGCTGCGGTCGTTGATCCAACTC	0.329	1.64	0.125	-0.586	-0.584	1.38	-0.459	0.61	-0.775	1.07	0.677	0.0521	0.0746	-0.731	0.198	2.28	0.255	-0.523
ACTAGTTGGTCAGCTGAGGTCACCCACAATTCGG	1.12	2.73	0.761	0.737	3.43	5.45	1.71	4.87	1.52	3.58	4.38	4.14	4.02	1.19	3.69	4.97	5.19	3.57
CCGACTCGGGCAGAAAGGTTACCATACCATCCGG	-0.0361	0.238	-1.52	-1.19	0.529	0.674	-0.293	1.33	-0.25	1.74	1.59	1.41	1.02	-0.246	1.6	1.01	-0.699	-0.0904
TCATATAGGTAATACAGGTGAACGTCGGCATCTA	4.33	3.64	1.21	1.68	1.2	0.756	0.663	1.55	2.19	0.705	0.903	0.819	0.771	1.86	1.55	1.18	0.563	0.482
GCGACTGAGGCATCAGCAGGTTACCATAACTTAA	-0.328	-0.559	-1.15	-0.218	-0.486	-0.397	-0.552	0.102	-0.596	-0.298	-0.000366	-0.216	-0.35	-0.168	-0.0735	0.371	-0.148	-0.64
CGTCCAAGGTCAGCAGGGCAGTGAAAGCGACGTG	2.44	3.13	-0.138	-1.04	1.69	2.25	0.00417	3.12	0.417	5.17	4.12	5.28	5.9	2.63	3.74	3.61	1.9	1.02
GCATATAGGTAATACGAGGTGAAAGTCCGATTGT	4.42	3.44	0.607	1.33	0.669	0.96	0.299	1.27	0.304	0.336	0.883	0.378	0.419	0.527	0.781	4.46	1.41	-0.0522
GCTAGCAGTCCATTTGGGTCACTCAATGACGGGC	0.379	1.16	-1.16	-1.53	0.032	0.67	0.689	0.82	-0.831	0.88	1.54	0.428	0.586	0.506	0.617	1.82	0.507	0.912
GCTCGTAGGACAAGGTCAGAGCTTTGTCCGTAGA	0.0127	1.08	-1.37	-1.3	0.722	1.63	-0.493	2.13	-1.71	3.16	2.93	2.95	3.49	0.281	2.55	2.64	0.975	0.106
TCGAGTAGGTTACCAATTGGGCATTCAGCTTTCT	3.77	2.73	-0.446	-0.0338	-0.44	0.0575	-0.745	0.253	-0.895	0.606	-0.00589	0.186	-0.124	0.484	0.205	-0.0916	-0.446	-0.653
CCTCGTAGGACAACAGGAGGTCAGAGCTGCCAGA	0.397	0.633	-0.938	-1.38	1.75	2.08	0.26	2.37	0.699	2.56	3.16	3.05	3	0.577	2	2.51	0.709	0.704
TAGCCTAGGTCATTGGGCGAGTATAGTACGCATC	1.88	3.05	0.311	-0.0966	1.15	1.59	-0.283	2.09	-0.259	3.69	2.6	3.77	4.01	1.2	2.88	2.72	0.571	1.08
TCATATAGGTAAAGGTGTAAGTCGAACGATATGA	3.51	3.04	1.38	0.989	0.612	0.127	-0.297	0.259	0.411	0.413	-0.352	0.365	0.406	0.642	0.621	-0.275	-0.761	-0.275
GCTAGCAGGCAATTTGGGTCACTCAATGACGGGC	2.45	2.92	0.145	-1.09	-0.111	0.273	-0.523	1.08	-0.688	0.971	1.55	0.628	0.847	-0.416	0.683	2.76	0.687	-0.322
ATCTCTAGGTAAGAGTCAGTTCAGTGAAGAACGC	1.76	1.41	0.489	0.902	1.16	0.741	1.13	0.349	1.11	0.454	0.813	0.338	0.332	0.262	0.0582	0.853	0.649	0.916
CCGACTGGGGCAAGGTTACCAAAACGCACAGCCA	3.12	3.53	-0.395	-0.973	0.0774	0.341	-0.627	1.09	-0.287	1.73	1.38	1.04	1.18	-0.429	1.23	1.29	0.178	-0.217

— the supplement of paper PMC6555819
